Screening data as filed in PubChem BioAssay.
The sample as a whole holds a higher share of hits than the screen did.
ERK EGF inh = qHTS Assay for Inhibitors of the ERK Signaling Pathway using a Homogeneous Screening Assay; Stimulation with EGF | AID 1454, 2008 | actives 0.41% (n = 130,000) | HEK293-V1b, EGF-stimulated phospho-ERK AlphaScreen | Potency, µM (titrated, usually from 11.5 µM), most hits filed as inhibitors; active means well fitted inhibition curve with a large enough effect; further: nearly all actives have a fitted effect of over 55% in size
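In this qHTS, HEK293 cells with stable type-1 vasopressin (V1b) receptor were exposed to compound at 37C for 30 min, stimulated 5 min with EGF at 25 nM, lysed, and probed for phospho-ERK by AlphaScreen.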
Hits are given with their value; i = inactive; ! = not active in a repeat.

SMILES	ERK EGF inh
N#Cc1ccc(CN2CCCC3(CCN(C(=O)c4cnccn4)CC3)C2)cc1	i
CCOC(=O)c1ccc(NC(=O)Cn2ncc(Cl)c(Cl)c2=O)cc1	i
COCCOc1ccc(C(F)(F)F)cc1NC(=O)c1ccc(F)cc1	i
Cc1ccc(CN=c2c([N+](=O)[O-])nn(-c3ccc4c(c3)OCCO4)n2O)cc1	i
COc1ccc(Nc2c([N+](=O)[O-])ccc3c2=NC2(CCCCC2)N=3)cc1	14.1µM
CC(c1ccccc1)N1C(=O)/C(=C/c2ccncc2)SC1=S (centres undefined)	22.4µM
COc1ccc(N2CCC(CNC(=S)Nc3c(C)cc(C)cc3C)C2)cc1 (centres undefined)	8.91µM
CN(C)c1ccc(N=C/C=C2/N(C)c3ccccc3C2(C)C)cc1	14.1µM
Cc1ccccc1Nc1oc(-c2ccccc2)nc1-c1cccc2ccccc12	i
O=C(O)C=Cc1ccc(Cn2ccnc2)cc1	i
CCc1ccc(NC(=O)CSCCN2C(=O)c3ccccc3C2=O)cc1	i
CCCCC[C@H](O)/C=C/C=C/C=C/[C@H](O)C/C=C\CCCC(=O)O	i
CC(C)(C)c1ccc(OCCOc2ccc(C(C)(C)C)cc2NC=O)c(NC=O)c1	31.6µM
CCCCCn1c(=N)n(CC(O)COc2ccccc2OC)c2ccccc21 (centres undefined)	i
COC(=O)[C@H]1O[C@@H](c2cc(OC)c(C)c(OC)c2OCc2ccccc2)[C@H](C)[C@H]2O[C@@]12C	i
CC(=O)Nc1ccc(S(=O)(=O)N2c3ccccc3C(C)=CC2(C)C)cc1	i
CN1C2CC(OC(=O)C(CO)c3ccccc3)C[C@@H]1[C@H]1OC21 (some centres undefined)	i
O=C(CCNC(=O)c1ccccc1Cl)Nc1ccc(Br)c(C(F)(F)F)c1	28.2µM
CN1/C(=C\C=C2/SC(=S)NC2=O)C(C)(C)c2ccccc21	25.1µM
NC(=NCCCCCCN=C(N)/N=C(\N)Nc1ccc(Cl)cc1)/N=C(\N)Nc1ccc(Cl)cc1	22µM!
CC1=NN(c2ccccc2)C(=O)/C1=C/c1c(O)n(-c2ccc(F)cc2)[nH]c1=O	i
O=C(N[C@H]1CCCc2ccccc21)O[C@@H]1C(=O)c2cc(Br)ccc2O[C@H]1c1ccc2c(c1)OCO2	i
O=C(Nc1ccccc1)OC[C@H](CN1CCCCC1)OC(=O)Nc1ccccc1	i
CC[n+]1c(/C=C/c2ccc(N(C)C)cc2)ccc2ccccc21	i
COc1ccc(-c2nc(-c3ccccc3)oc2NC(C)C)cc1	i
SMILES	ERK EGF inh
COc1ccc(OC)c2c(=S)c3ccccc3[nH]c12	i
CC1(C)OC(=O)C=C[C@@]2(C)C1C[C@@H](O)[C@]1(C)C2CC[C@@]2(C)C(c3ccoc3)OC(=O)[C@H]3O[C@]321 (some centres undefined)	i
CCOC(=O)C1=C[C@@]2(CC)CCCN3CCc4c(n1c1ccccc41)C32 (some centres undefined)	i
CCOC(=O)/C(C#N)=C/C=C1\C=Cc2ccccc2N1CC	16µM
CN1C(=O)N(C)C2=NNC=NC2(O)C1=O (centres undefined)	i
C(=N\N1CCN(Cc2ccccc2)CC1)/c1ccccc1	i
CN(C)c1ncc2ncc(=O)n(Cc3cccs3)c2n1	i
COc1cc(/C=C\c2ccc(OC)cc2OC)cc(OC)c1	i
COc1ccc(NC(=O)Nc2cnccn2)cc1	i
CC1(C)CC[C@]2(C(=O)O)CC[C@]3(C)C(=CC[C@@H]4[C@@]5(C)CC[C@H](O)C(C)(C)[C@@H]5CC[C@]43C)[C@@H]2C1	i
CCc1ccc(NC(=O)NCC2CCN(c3ccc(OC)cc3)C2)cc1 (centres undefined)	i
CCc1ccc(N=c2c([N+](=O)[O-])nn(-c3ccc4c(c3)OCCO4)n2O)cc1	28.2µM
CC1(C(=O)Nc2cccc(S(=O)(=O)N3CCOCC3)c2)Cc2ccccc2C(=O)O1 (centres undefined)	i
O=C(Nc1ccc(Cl)c(S(=O)(=O)N2CCOCC2)c1)c1ccc(OCC2CCCO2)cc1 (centres undefined)	14.1µM
NCCC[C@@H](CC(=O)N[C@@H]1CCCC[C@H]1C(=O)N[C@H](CC(=O)N[C@@H](CCC(=O)O)CC(=O)O)Cc1ccccc1)NC(=O)C[C@H](CO)NC(=O)[C@@H]1CNCC[C@H]1N	i
C=C1CCC(O)C/C1=C\C=C1/CCCC2(C)C1CCC2C(C)CCCC(C)C (centres undefined)	i
CCc1cc(C(C)=O)c(O)cc1OCCCCCC(C)(C)c1nn[nH]n1	i
CCCC(=O)N1c2ccccc2C(=C2SC(C(=O)OC)=C(C(=O)OC)S2)C(=S)C1(C)C	12.6µM
Cc1ccc(S(=O)(=O)N2C(=O)/C(=C3\SC(=S)NC3=O)c3ccccc32)cc1	i
Cc1ccc(S(=O)(=O)/C=C\C#N)cc1	i
Cc1ccc(Nc2nc(N)c([N+](=O)[O-])c(NCc3ccco3)n2)cc1C	i
C/C=C(/C)C(=O)OC1C(OC(C)=O)[C@@]2(CO)C(O)C[C@@]3(C)C(=CCC4[C@@]5(C)CCC(OC6OC(C(=O)O)[C@@H](O[C@@H]7OC(CO)C(O)C(O)C7O)C(O)[C@H]6O[C@@H]6OC(CO)C(O)C(O)C6O)[C@](C)(CO)C5CC[C@@]43C)C2CC1(C)C (some centres undefined)	i
C[C@]12C[C@H](O)C3[C@@H](CCC4=CC(=O)CC[C@@]43C)[C@@H]1CC[C@@H]2C(=O)CO (some centres undefined)	i
O=c1cc(-c2ccccc2O)oc2c1ccc1ccccc12	i
COc1ccc(/C=N/Nc2nc(-c3cccc(S(=O)(=O)N4CCCC4)c3)cs2)cc1OC	i
SMILES	ERK EGF inh
COc1cc(/C=N/NC(=O)c2cccnc2)ccc1OC(=O)c1ccc([N+](=O)[O-])cc1	i
CC(=O)Nc1ccc(NC(=O)c2cccc3c2-c2ccccc2C3=O)cc1	i
C[C@@H]1OC(OC2CC[C@@]3(C)C(CC[C@@]4(C)C3CC=C3C5CC(C)(C)CC[C@]5(C(=O)OC5OCC(O)[C@@H](O)[C@@H]5OC5O[C@@H](C)[C@H](O[C@H]6OC(CO)C(O)C(O)C6O)C(O)C5O)C(O)C[C@@]34C)C2(C)C)C(O)C(O)[C@H]1OC1OCC(O)C(O)[C@H]1O (some centres undefined)	14.1µM
COC(=O)[C@@]1(Cc2ccc(OC)cc2)[C@H]2c3cc(C(=O)N(C)C)n(CCc4c[nH]c5ccc(O)cc45)c3C[C@H]2CN1C(=O)c1ccccc1	i
Cc1ccccc1NC(=S)NCC1CCN(C(C)c2ccccc2)C1 (centres undefined)	i
COc1ccc(/C=C\C(=O)Nc2ccccc2C(=O)O)cc1OC	i
Clc1cccc2c1Sc1ccccc1CC2N1CCNCC1 (centres undefined)	28.2µM
NC(=S)c1ccc[n+]([C@@H]2O[C@@H](COP(=O)([O-])OP(=O)(O)OC[C@H]3O[C@@H](n4cnc5c(N)ncnc54)[C@H](OP(=O)(O)O)[C@H]3O)C(O)C2O)c1 (some centres undefined)	i
CN1/C(=C\C=Nc2cc(S(=O)(=O)N3CCOCC3)ccc2N2CCOCC2)C(C)(C)c2ccccc21	i
COc1cc2c(cc1OC)C(c1c[nH]c3ccccc13)NCC2 (centres undefined)	i
O=C(Nc1cccnc1)c1cccc(S(=O)(=O)N2CCc3ccccc32)c1	i
COC(=O)C1(C(=O)OC)CC2=CC(CC2=O)Cc2ccccc2[C@@H]1C[N+](=O)[O-] (some centres undefined)	i
Oc1c(N=NC(=S)Nc2ccccc2F)c2ccccc2n1Cc1ccccc1Cl	14.1µM
O=C(Nc1ccc(S(=O)(=O)N2CCCC2)cc1)c1ccc(OCC2CCCO2)cc1 (centres undefined)	i
Cc1ccc(Nc2c([N+](=O)[O-])c(=O)oc3ccccc23)cc1	i
Cc1cccc2cc(/C=N/NC(=O)c3ccncc3)c(Cl)nc12	i
C/C=C/C1=CC2=CC(=O)C(C)(OC(=O)c3c(C)cc(O)cc3O)C(=O)C2=CO1 (centres undefined)	i
O=C1C=CC2(OCCCO2)C(Br)=C1CO	i
CCCn1c(-c2ccc(F)cc2)nc2c(NCCN(CC)CC)nc(C)nc21	i
CC1=NN(c2ccccc2)C(=O)/C1=C\c1cc(C)n(-c2cccnc2)c1C	i
CCN(CC)CCn1c(=N)n(CC(O)COc2ccccc2)c2ccccc21 (centres undefined)	i
CCOC(=O)CNC(=O)O[C@@H]1Cc2cc(OC)ccc2O[C@H]1c1cccc(OC)c1	i
Nc1nc(-c2ccccc2)c(N=Nc2ccccc2Cl)s1	17.8µM
CN(C)c1ccnc(Nc2ccccc2)c1C#N	i
C[C@H]1COc2c(N3CCN(C)CC3)c(F)cc3c(=O)c(C(=O)NCc4ccco4)cn1c23	i
COC(=O)C1(C)C=C(Nc2ccc(OC)cc2)C(=O)N1c1ccc(OC)cc1 (centres undefined)	i
CC(=O)NC1C(O)C[C@@](O)(C(=O)O)OC1[C@@H](O)C(O)CO (some centres undefined)	i
CCCn1c(-c2ccc(F)cc2)nc2c(N3CCCN(Cc4ccccc4)CC3)nc(C)nc21	i
C=C1c2c(Cl)ccc(O)c2C(O)=C2C(=O)[C@@]3(O)C(O)=C(C(N)=O)C(=O)[C@@H](N(C)C)[C@@H]3[C@@H](O)[C@H]12	i
